Measurements from PubChem BioAssay.
Active and inactive are the calls of the source.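 Rule for the calls, unless noted: active = primary screen active and over 50% activation in each of two duplicate runs; inactive = the rest.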

test system: transient receptor potential cation channel C4 beta (TRPC4), mouse; assay: activators of mouse TRPC4 channel, confirmation, cell-based, second round, Fluo4, HEK293 TRPC4beta/mu-opioid, 1 µM (AID 2461); conditions: Fluo4 calcium fluorescence, at 1 µM; stronger effect = higher value;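 for activation: 0% = wells without test compound as baseline of integrated fluorescence ratio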

Compound | activation | outcome
CN1CCC(CNC(=O)Nc2ccccc2)(c2ccccc2)CC1 | 52% (active) | 
Cc1ccc(C)c(OCCCCCn2ccnc2)c1 |  | inactive
CN(C)C(CNC(=O)c1ccc2ccccc2n1)c1ccccc1 (stereo not given) |  | inactive
CCn1cc(CN2CCC(n3nccc3NC(=O)CCOc3ccccc3)CC2)cn1 |  | inactive
CCOC(=O)C1(CCOc2ccccc2)CCN(Cc2cnc(C)s2)CC1 |  | inactive
CCN1CCN(c2ccc(S(=O)(=O)N3CCOCC3)cc2NC(=O)C(C)Oc2cccc(Cl)c2)CC1 (stereo not given) |  | inactive
CN(CCc1nc2ccc(Cl)cc2[nH]1)Cc1nc(CC2CC2)no1 |  | inactive
COc1ccccc1CCC(=O)Nc1cc(S(=O)(=O)N2CCCCC2)ccc1N1CCN(C)CC1 | 67% (active) | 
CCCCC(=O)NNC(=S)NC(=O)c1ccc(C)cc1 |  | inactive
Cc1ccc(C2N(c3ccc(Cl)c(Cl)c3)C(=O)C3CCCN32)o1 (stereo not given) |  | inactive
COc1ccccc1N1CCN(C(c2cccs2)C(C)NC(=O)c2cccs2)CC1 (stereo not given) |  | inactive
O=C(Nc1nnc(-c2ccccc2Cl)o1)c1nc2ccccc2s1 |  | inactive
CCOC(=O)C1(CC2CCCCO2)CCN(Cc2c(C)cc(C)cc2-n2cccn2)CC1 (stereo not given) | 103% (active) | 
Cc1ccccc1OCC(=O)NNC(=S)NC(=O)c1ccco1 |  | inactive
Cc1ccc(C2(O)CN(c3ccccc3C)C3=[N+]2CCS3)cc1 (stereo not given) | 76% (active) | 
Cc1ccccc1C(=O)NNC(=S)NC(=O)c1ccccc1 |  | inactive
Cc1ccc(C(=O)NC(=S)NNC(=O)c2ccccc2)cc1 |  | inactive
Fc1ccc(-c2nnc(CN3CCN(c4ncc(C(F)(F)F)cc4Cl)CC3)o2)cc1 |  | inactive
CNCCCOc1ccc2c(c1)CCC2 |  | inactive
CCN(CCCNS(=O)(=O)c1cc(-c2cc(C)no2)ccc1C)Cc1ccccc1 | 96% (active) | 

Compound | activation | outcome
CCOC(=O)c1oc2ccc(OC)cc2c1NC(=O)CN1CCN(C)CC1 |  | inactive
COc1ccc(C(CNC(=O)c2cc(SC)ccc2Cl)N(C)C)cc1 (stereo not given) | 77% (active) | 
O=C(NCCc1ccccn1)C(F)(F)C(F)(F)C(F)(F)C(F)(F)C(F)(F)C(F)F |  | inactive
CCCCCSc1nnc2c(n1)OC(c1cccn1C)N(C(C)=O)c1ccccc1-2 (stereo not given) |  | inactive
COc1ccc(-c2cc(C#N)nc(N3CCNCC3)n2)cc1 |  | inactive
Cc1ccccc1NC(=S)NCCc1ccccn1 |  | inactive
Cn1c(CN2CCN(c3cccc(Cl)c3)CC2)nc2ccccc21 |  | inactive
O=C(Cn1c(-c2ccccc2)c[n+]2ccsc12)c1ccc(Br)cc1 | 77% (active) | 
CCn1c(N2CCN(Cc3ccc([N+](=O)[O-])cc3)CC2)nc2ccccc21 | 83% (active) | 
CN(C)C(CNC(=S)Nc1ccc(F)cc1)c1cccnc1 (stereo not given) | 82% (active) | 
COc1ccc(C(=O)NC(=S)NNC(=O)c2c(-c3ccccc3)noc2C)cc1OC |  | inactive
CC1CC(C)CN(CCCNC(=O)COc2cc(=O)n(C)c3ccccc23)C1 (stereo not given) | 80% (active) | 
CN(C)CCCN(C(=O)c1ccc(C(=O)c2ccccc2)cc1)c1nc2ccc(F)cc2s1 |  | inactive
CCCCN(CC)CCNC(=O)c1cc2cc3ccc(Cl)cc3nc2o1 |  | inactive
COc1ccc(C(=O)NC(=S)NNC(=O)CCc2ccccc2)cc1 |  | inactive
CCN(CC)CCSc1nc2ccc(OC)cc2[nH]1 | 60% (active) | 
Cc1ccc(C)c(OCCCCn2ccnc2)c1 |  | inactive
Cc1nc(/N=C(\N)NC(=O)NC2CCCCC2)nc2ccccc12 | 66% (active) | 
COC(=O)[C@@]1(Cc2ccc(F)cc2)[C@H]2c3cc(C(=O)N(C)C)n(CCc4ccccn4)c3C[C@H]2CN1C(=O)c1ccccc1 |  | inactive
O=C(CNS(=O)(=O)c1ccc2ccccc2c1)NCCc1ccccn1 |  | inactive

test system: TRPC4 (transient receptor potential cation channel C4 beta), mouse; assay: positive allosteric modulators of mouse TRPC4, confirmation, cell-based, second round, Fluo-4, HEK293 TRPC4beta/mu-opioid, 1 µM (AID 2554;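 active = primary screen hit whose fluorescence ratio, in both repeats, exceeds the weak agonist control mean by 3 SD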); conditions: DAMGO EC20, Fluo-4 calcium flux, at 1 µM; stronger effect = higher value

Compound | outcome | potentiation
CN1CCC(CNC(=O)Nc2ccccc2)(c2ccccc2)CC1 | inactive | 
Cc1ccc(C)c(OCCCCCn2ccnc2)c1 | inactive | 
CN(C)C(CNC(=O)c1ccc2ccccc2n1)c1ccccc1 (stereo not given) | inactive | 
CCn1cc(CN2CCC(n3nccc3NC(=O)CCOc3ccccc3)CC2)cn1 | inactive | 
CCOC(=O)C1(CCOc2ccccc2)CCN(Cc2cnc(C)s2)CC1 | inactive | 
CCN1CCN(c2ccc(S(=O)(=O)N3CCOCC3)cc2NC(=O)C(C)Oc2cccc(Cl)c2)CC1 (stereo not given) | inactive | 
CN(CCc1nc2ccc(Cl)cc2[nH]1)Cc1nc(CC2CC2)no1 | inactive | 
COc1ccccc1CCC(=O)Nc1cc(S(=O)(=O)N2CCCCC2)ccc1N1CCN(C)CC1 | inactive | 
CCCCC(=O)NNC(=S)NC(=O)c1ccc(C)cc1 | inactive | 
Cc1ccc(C2N(c3ccc(Cl)c(Cl)c3)C(=O)C3CCCN32)o1 (stereo not given) |  | 9% (active)
COc1ccccc1N1CCN(C(c2cccs2)C(C)NC(=O)c2cccs2)CC1 (stereo not given) | inactive | 
O=C(Nc1nnc(-c2ccccc2Cl)o1)c1nc2ccccc2s1 | inactive | 
CCOC(=O)C1(CC2CCCCO2)CCN(Cc2c(C)cc(C)cc2-n2cccn2)CC1 (stereo not given) | inactive | 
Cc1ccccc1OCC(=O)NNC(=S)NC(=O)c1ccco1 | inactive | 
Cc1ccc(C2(O)CN(c3ccccc3C)C3=[N+]2CCS3)cc1 (stereo not given) | inactive | 
Cc1ccccc1C(=O)NNC(=S)NC(=O)c1ccccc1 | inactive | 
Cc1ccc(C(=O)NC(=S)NNC(=O)c2ccccc2)cc1 | inactive | 
Fc1ccc(-c2nnc(CN3CCN(c4ncc(C(F)(F)F)cc4Cl)CC3)o2)cc1 | inactive | 
CNCCCOc1ccc2c(c1)CCC2 |  | 24% (active)
CCN(CCCNS(=O)(=O)c1cc(-c2cc(C)no2)ccc1C)Cc1ccccc1 | inactive | 

Compound | outcome | potentiation
CCOC(=O)c1oc2ccc(OC)cc2c1NC(=O)CN1CCN(C)CC1 | inactive | 
COc1ccc(C(CNC(=O)c2cc(SC)ccc2Cl)N(C)C)cc1 (stereo not given) | inactive | 
O=C(NCCc1ccccn1)C(F)(F)C(F)(F)C(F)(F)C(F)(F)C(F)(F)C(F)F | inactive | 
CCCCCSc1nnc2c(n1)OC(c1cccn1C)N(C(C)=O)c1ccccc1-2 (stereo not given) | inactive | 
COc1ccc(-c2cc(C#N)nc(N3CCNCC3)n2)cc1 | inactive | 
Cc1ccccc1NC(=S)NCCc1ccccn1 | inactive | 
Cn1c(CN2CCN(c3cccc(Cl)c3)CC2)nc2ccccc21 | inactive | 
O=C(Cn1c(-c2ccccc2)c[n+]2ccsc12)c1ccc(Br)cc1 | inactive | 
CCn1c(N2CCN(Cc3ccc([N+](=O)[O-])cc3)CC2)nc2ccccc21 | inactive | 
CN(C)C(CNC(=S)Nc1ccc(F)cc1)c1cccnc1 (stereo not given) | inactive | 
COc1ccc(C(=O)NC(=S)NNC(=O)c2c(-c3ccccc3)noc2C)cc1OC | inactive | 
CC1CC(C)CN(CCCNC(=O)COc2cc(=O)n(C)c3ccccc23)C1 (stereo not given) | inactive | 
CN(C)CCCN(C(=O)c1ccc(C(=O)c2ccccc2)cc1)c1nc2ccc(F)cc2s1 | inactive | 
CCCCN(CC)CCNC(=O)c1cc2cc3ccc(Cl)cc3nc2o1 |  | 20% (active)
COc1ccc(C(=O)NC(=S)NNC(=O)CCc2ccccc2)cc1 | inactive | 
CCN(CC)CCSc1nc2ccc(OC)cc2[nH]1 | inactive | 
Cc1ccc(C)c(OCCCCn2ccnc2)c1 | inactive | 
Cc1nc(/N=C(\N)NC(=O)NC2CCCCC2)nc2ccccc12 | inactive | 
COC(=O)[C@@]1(Cc2ccc(F)cc2)[C@H]2c3cc(C(=O)N(C)C)n(CCc4ccccn4)c3C[C@H]2CN1C(=O)c1ccccc1 | inactive | 
O=C(CNS(=O)(=O)c1ccc2ccccc2c1)NCCc1ccccn1 | inactive | 
